Over roughly 81,000 sequences, “one-hybrid fitness for binding NBS DNA” has its median near -0.1; the highest 2% begin near 0.36. The entries come from a sample that favours the highest values as a whole.
B1: Caulobacter ParB omega fusion; a variant is named by its letters at X, in order, B8GW30 (parent)
chain: MESVVVGEPGMSEGRRGLGRGLSALLGEVDAAPAQAPGEQLGGSREAPIEILQRNPDQPRRTFREEDLEDLSNSIREKGVLQPILVRPSPDTAGEYQIVAGERAWRAAQRAGLKTVPIMVRELDDLAVLEIGIIENVQRADLNVLEEALSYKVLMEKFERTQENIAQTIGKSXSHVANXMRLLXLPDEVQSYLVSGELTAXHARAIAAAADPVALAKQIIEGGLSVRETEALARKAPNLSAGKSKGGRPPRVKDTDTQALESDLSSVLGLDVSIDHRGSTGTLTITYATLEQLDDLCNRLTRGI

Variants of: B1
Experiment: one-hybrid fitness for binding NBS DNA (the Noc-binding site; scaled: cognate 1, non-cognate 0); higher = stronger binding
Conditions: with NBS DNA site
Outline: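 Fitness is the rescaled log change in variant-to-wild-type read ratio, measured by Illumina sequencing of plasmids before and after bacterial one-hybrid selection. The scale puts cognate at 1 and non-cognate at 0. Selection of Caulobacter ParB libraries, four specificity codons randomised, took place in E. coli USO with a HIS3 reporter, site 19 bp from the promoter, over 48 hours at 37°C on M9-minus-histidine with 0.1 mM IPTG and 5 mM 3-AT.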

| Variant | one-hybrid fitness for binding NBS DNA |
| --- | --- |
| FQVR | ≤ 0.2 |
| TYLE | ≤ 0.2 |
| YVWI | ≤ 0.2 |
| RRTA | 0.619 |
| RRYA | 0.684 |
| RSTA | ≤ 0.2 |
| RCTA | 0.238 |
| RRGA | 0.664 |
| RRSA | 0.605 |
| RCSA | 0.232 |
| RCYA | 0.24 |
| RPGA | ≤ 0.2 |
| RSSA | ≤ 0.2 |
| RSYA | ≤ 0.2 |
| RCGA | 0.259 |
| AHHE | ≤ 0.2 |
| WMIS | ≤ 0.2 |
| DNAG | ≤ 0.2 |
| VKPI | ≤ 0.2 |
| VNAV | ≤ 0.2 |
| CCMW | ≤ 0.2 |
| QMGI | ≤ 0.2 |
| TSPL | ≤ 0.2 |
| RQFK | ≤ 0.2 |
| VLYA | ≤ 0.2 |

| Variant | one-hybrid fitness for binding NBS DNA |
| --- | --- |
| QHGK | ≤ 0.2 |
| IVPF | ≤ 0.2 |
| PKES | ≤ 0.2 |
| VFPS | ≤ 0.2 |
| FLQS | ≤ 0.2 |
| QVPL | ≤ 0.2 |
| LTRI | ≤ 0.2 |
| GFGY | ≤ 0.2 |
| SVNC | ≤ 0.2 |
| RLRA | 0.295 |
| RRRA | 0.671 |
| RCWA | ≤ 0.2 |
| RCHA | 0.307 |
| RRCA | 0.584 |
| RARA | 0.309 |
| RSHA | ≤ 0.2 |
| RCCA | 0.268 |
| RPWA | ≤ 0.2 |
| RRHA | 0.66 |
| RRWA | 0.546 |
| RPCA | ≤ 0.2 |
| PPGV | ≤ 0.2 |
| IQLC | ≤ 0.2 |
| EVWT | ≤ 0.2 |
| YTCT | ≤ 0.2 |

| Variant | one-hybrid fitness for binding NBS DNA |
| --- | --- |
| YRGS | ≤ 0.2 |
| DVKL | ≤ 0.2 |
| HVRW | ≤ 0.2 |
| NNGC | ≤ 0.2 |
| KTNT | 0.226 |
| RCQA | 0.238 |
| RCMA | ≤ 0.2 |
| RCLA | ≤ 0.2 |
| RRMA | 0.591 |
| RRLA | 0.584 |
| RRQA | 0.695 |
| RRIA | 0.552 |
| RCIA | ≤ 0.2 |
| RSLA | ≤ 0.2 |
| RRPA | 0.282 |
| RPMA | ≤ 0.2 |
| RSQA | ≤ 0.2 |
| APCY | ≤ 0.2 |
| TLCF | ≤ 0.2 |
| NTLF | ≤ 0.2 |
| CLPC | ≤ 0.2 |
| DMHR | ≤ 0.2 |
| GSQM | ≤ 0.2 |
| RREA | 0.44 |
| RSEA | ≤ 0.2 |

| Variant | one-hybrid fitness for binding NBS DNA |
| --- | --- |
| RCEA | ≤ 0.2 |
| STQW | ≤ 0.2 |
| SNSF | ≤ 0.2 |
| WTSV | ≤ 0.2 |
| QTVQ | 0.534 |
| QTWQ | ≤ 0.2 |
| QTKQ | 0.568 |
| QTIQ | ≤ 0.2 |
| YDNH | ≤ 0.2 |
| MVEY | ≤ 0.2 |
| KRHS | 0.464 |
| KRIS | 0.308 |
| KRAD | ≤ 0.2 |
| KRES | 0.264 |
| KRFS | 0.358 |
| KRDH | ≤ 0.2 |
| KRAS | 0.409 |
| KRHN | ≤ 0.2 |
| KRYS | 0.447 |
| KRRP | ≤ 0.2 |
| KRHD | ≤ 0.2 |
| KRRH | 0.422 |
| GYTL | ≤ 0.2 |
| SSDL | ≤ 0.2 |
| SLMH | ≤ 0.2 |

| Variant | one-hybrid fitness for binding NBS DNA |
| --- | --- |
| HKYA | ≤ 0.2 |
| YCMR | ≤ 0.2 |
| HEIR | ≤ 0.2 |
| KCRS | 0.216 |
| KRSS | 0.421 |
| KRQH | 0.221 |
| KRSN | ≤ 0.2 |
| KRNH | 0.265 |
| KRRN | 0.217 |
| KRDS | 0.28 |
| KRRS | 0.549 |
| KRNS | 0.453 |
| KRSH | 0.205 |
| KRQS | 0.443 |
| KRQN | ≤ 0.2 |
| VPML | ≤ 0.2 |
| PIAK | ≤ 0.2 |
| QDVN | ≤ 0.2 |
| APGE | ≤ 0.2 |
| GIHG | ≤ 0.2 |
| KCYL | ≤ 0.2 |
| KRWS | 0.436 |
| KRCH | ≤ 0.2 |
| KRWH | ≤ 0.2 |
| KRCN | ≤ 0.2 |

| Variant | one-hybrid fitness for binding NBS DNA |
| --- | --- |
| KRWN | ≤ 0.2 |
| KRCS | 0.387 |
| WTHQ | ≤ 0.2 |
| AAML | ≤ 0.2 |
| VNPF | ≤ 0.2 |
| GHPM | ≤ 0.2 |
| CVHG | ≤ 0.2 |
| RNRT | 0.391 |
| RNYS | ≤ 0.2 |
| RNRS | 0.491 |
| RNRP | ≤ 0.2 |
| RNDT | ≤ 0.2 |
| RNKT | 0.46 |
| RNYT | ≤ 0.2 |
| RNVT | ≤ 0.2 |
| RNKD | ≤ 0.2 |
| YKHS | ≤ 0.2 |
| KGVE | ≤ 0.2 |
| RLGD | ≤ 0.2 |
| RMGD | ≤ 0.2 |
| RIGP | ≤ 0.2 |
| RSGN | ≤ 0.2 |
| RLGP | ≤ 0.2 |
| RSGD | ≤ 0.2 |
| RMGP | ≤ 0.2 |

| Variant | one-hybrid fitness for binding NBS DNA |
| --- | --- |
| RIGS | 0.369 |
| RMGS | 0.461 |
| RIGN | ≤ 0.2 |
| RSGS | 0.419 |
| RLGS | 0.419 |
| CRQG | ≤ 0.2 |
| LDLL | ≤ 0.2 |
| AGNM | ≤ 0.2 |
| AITP | ≤ 0.2 |
| AYSK | ≤ 0.2 |
| DEHT | ≤ 0.2 |
| IPES | ≤ 0.2 |
| ERQV | ≤ 0.2 |
| QYAC | ≤ 0.2 |
| KLFS | ≤ 0.2 |
| RHER | 0.235 |
| EADR | ≤ 0.2 |
| KFKV | ≤ 0.2 |
| RKGN | ≤ 0.2 |
| RAGN | ≤ 0.2 |
| RTGD | ≤ 0.2 |
| RKGD | ≤ 0.2 |
| RTGN | ≤ 0.2 |
| RAGD | ≤ 0.2 |
| RKGS | 0.576 |

| Variant | one-hybrid fitness for binding NBS DNA |
| --- | --- |
| RHGN | ≤ 0.2 |
| RAGS | 0.466 |
| RHGD | ≤ 0.2 |
| RHGS | 0.368 |
| RTGS | 0.491 |
| LATQ | ≤ 0.2 |
| NNCL | ≤ 0.2 |
| PCCV | ≤ 0.2 |
| VENS | ≤ 0.2 |
| FMGS | ≤ 0.2 |
| DHPH | ≤ 0.2 |
| KDLT | ≤ 0.2 |
| ENHG | ≤ 0.2 |
| NCII | ≤ 0.2 |
| SQRK | ≤ 0.2 |
| MVPG | ≤ 0.2 |
| RCGS | 0.482 |
| RPGS | ≤ 0.2 |
| RFGS | ≤ 0.2 |
| GNMC | ≤ 0.2 |
